Source: ChEMBL document CHEMBL4513135, “CO-ADD screening of IQOG CSIS (Spain) compounds”
Results with a measured potency or affinity are listed apart.

test system: Candida albicans; conditions: 32 ug/mL

Row | Compound | Inhibition [%]
1 | c1ccc(CNc2ncnc3c2cnn3-c2ccccc2)cc1 | 0.45
2 | C#CCNc1nc(N)c(C#N)cc1C#N | 2.29
3 | CC1(C)OC(=O)C(=Cc2ccc([N+](=O)[O-])cc2)C(=O)O1 | 1.46
4 | O=C(Cc1c[nH]c2ccccc12)NNCc1ccccc1 | 0.22
5 | C#CCN(C)c1nc(N(C)CC#C)c(C#N)cc1C#N | 2.14
6 | CCOC(=O)N/N=C/c1ccccc1 | 4.9
7 | CC(=O)/C=C/C1CCN(Cc2ccccc2)CC1 | 0.43
8 | Cc1cnc(NC(=O)OC(C)(C)C)c(Br)c1 | -0.1
9 | COC(=O)C(=Cc1ccc([N+](=O)[O-])cc1)NC(=O)c1ccccc1 | 0.51
10 | Cl.ClCCCC1CCNCC1 | 0.27
11 | COc1cccc(C2c3c(nc4c(c3N)CCCC4)Oc3ccc4ccccc4c32)c1 (stereo not given) | -0.15
12 | CCOC(=O)c1c(C)nc2nc3c(c(N)c2c1-c1ccc(Cl)cc1)CCCCC3 | -0.36
13 | COc1cccc(C2c3c(ccc4ccccc34)OC(=NBr)C2(Br)C#N)c1 (stereo not given) | 26.4
14 | NNC(=O)c1cc2ccccc2n1Cc1ccccc1 | -0.41
15 | N#Cc1c(N)nc2[nH]nc(N)c2c1-c1ccccc1 | 0.49
16 | N#CC1=C(N)Oc2ccc3ccccc3c2C1c1ccc(O)cc1 (stereo not given) | 2.93
17 | COC(=O)/C(=C/c1ccc(O)cc1)NC(=O)c1ccccc1 | 1.73
18 | N#Cc1cc2c(N)c3c(nc2nc1Cl)CCCC3 | 2.63
19 | C#CCN(C)Cc1cc2cc(OCOc3ccc4c(c3)cc(CN(C)CC#C)n4C)ccc2n1C | -0.1
20 | N#CC1(Br)C(=NBr)Oc2c(ccc3ccccc23)C1c1ccccc1[N+](=O)[O-] (stereo not given) | 25

Row | Compound | Inhibition [%]
21 | N#CC1=C(N)Oc2ccc3ccccc3c2C1c1cccc([N+](=O)[O-])c1 (stereo not given) | 10.7
22 | N#CC1=C(N)Oc2c(ccc3ccccc23)C1c1ccc(O)cc1 (stereo not given) | 0.86
23 | NC(=O)c1cc2cc(OCc3ccccc3)ccc2[nH]1 | 6.4
24 | C#CCNc1[nH]c2ccc(O)cc2c1C#N | 1.86
25 | Cn1ccnc1C1c2c(nc3c(c2N)CCC3)Oc2ccc3ccccc3c21 (stereo not given) | 1.46
26 | CCC(Cc1ccccc1)NNC(=O)c1cc2ccccc2[nH]1 (stereo not given) | 1.13
27 | Cn1cc(C(=O)NN)c2ccccc21 | 4.47
28 | Cc1ccc(C2CC2(N)C(=O)O)cc1.Cl (stereo not given) | 1.46
29 | Cl.NNN1CCc2ccccc21 | 2.29
30 | NC(=O)N/N=C/c1c[nH]c2ccccc12 | 0.31
31 | O=C1NC(=S)N/C1=C\c1c[nH]c2ccccc12 | -0.31
32 | COc1cc(C2c3ccc4ccccc4c3Oc3nc4c(c(N)c32)CCCC4)ccc1O.Cl (stereo not given) | -0.98
33 | Cc1nc2c3c(C)nn(-c4ccccc4)c3ncn2n1 | -0.04
34 | CCCC(C)NNC(=O)Cc1c[nH]c2ccccc12 (stereo not given) | 0.38
35 | Cc1nc2c3cnn(-c4ccccc4)c3nc(C)n2n1 | -1.82
36 | Cc1ccc2nc(Cl)c(/C=N/NCc3ccccc3)cc2c1 | 14.7
37 | Cc1ccc2nc(Cl)c(/C=N/C(C)(C)C)cc2c1 | 7.21
38 | N#Cc1cc(C#N)c(NCc2ccccc2)nc1N | 1.7
39 | c1ccc(Cn2ccc3ccccc32)cc1 | 4.28
40 | C=CCNCc1cc2cc(OCCCC3CCN(Cc4ccccc4)CC3)ccc2[nH]1.O.O=C(O)C(=O)O.O=C(O)C(=O)O | 0.53

test system: Cryptococcus neoformans; conditions: Concentration 32 ug.mL-1; ASSAY_TEST Inhibition of Fungal Growth; detection method Resazurin; Absorption (OD600-OD570); plate type 384well; NBS; CORNING #3640

Row | Compound | Inhibition [%]
41 | c1ccc(CNc2ncnc3c2cnn3-c2ccccc2)cc1 | -6.46
42 | C#CCNc1nc(N)c(C#N)cc1C#N | -24.9
43 | CC1(C)OC(=O)C(=Cc2ccc([N+](=O)[O-])cc2)C(=O)O1 | -6.06
44 | O=C(Cc1c[nH]c2ccccc12)NNCc1ccccc1 | -1.3
45 | C#CCN(C)c1nc(N(C)CC#C)c(C#N)cc1C#N | -56.65
46 | CCOC(=O)N/N=C/c1ccccc1 | -5.96
47 | CC(=O)/C=C/C1CCN(Cc2ccccc2)CC1 | -60.96
48 | Cc1cnc(NC(=O)OC(C)(C)C)c(Br)c1 | -60.78
49 | COC(=O)C(=Cc1ccc([N+](=O)[O-])cc1)NC(=O)c1ccccc1 | -0.7
50 | Cl.ClCCCC1CCNCC1 | -2.91
51 | COc1cccc(C2c3c(nc4c(c3N)CCCC4)Oc3ccc4ccccc4c32)c1 (stereo not given) | -0.19
52 | CCOC(=O)c1c(C)nc2nc3c(c(N)c2c1-c1ccc(Cl)cc1)CCCCC3 | -57.83
53 | COc1cccc(C2c3c(ccc4ccccc34)OC(=NBr)C2(Br)C#N)c1 (stereo not given) | -22.56
54 | NNC(=O)c1cc2ccccc2n1Cc1ccccc1 | -2.53
55 | N#Cc1c(N)nc2[nH]nc(N)c2c1-c1ccccc1 | -62.75
56 | N#CC1=C(N)Oc2ccc3ccccc3c2C1c1ccc(O)cc1 (stereo not given) | -36.73
57 | COC(=O)/C(=C/c1ccc(O)cc1)NC(=O)c1ccccc1 | -3.07
58 | N#Cc1cc2c(N)c3c(nc2nc1Cl)CCCC3 | -42.44
59 | C#CCN(C)Cc1cc2cc(OCOc3ccc4c(c3)cc(CN(C)CC#C)n4C)ccc2n1C | -41.21
60 | N#CC1(Br)C(=NBr)Oc2c(ccc3ccccc23)C1c1ccccc1[N+](=O)[O-] (stereo not given) | -80.63

Row | Compound | Inhibition [%]
61 | N#CC1=C(N)Oc2ccc3ccccc3c2C1c1cccc([N+](=O)[O-])c1 (stereo not given) | -44.61
62 | N#CC1=C(N)Oc2c(ccc3ccccc23)C1c1ccc(O)cc1 (stereo not given) | -59.36
63 | NC(=O)c1cc2cc(OCc3ccccc3)ccc2[nH]1 | -61.34
64 | C#CCNc1[nH]c2ccc(O)cc2c1C#N | -54.9
65 | Cn1ccnc1C1c2c(nc3c(c2N)CCC3)Oc2ccc3ccccc3c21 (stereo not given) | -36.13
66 | CCC(Cc1ccccc1)NNC(=O)c1cc2ccccc2[nH]1 (stereo not given) | -1.62
67 | Cn1cc(C(=O)NN)c2ccccc21 | 7.89
68 | Cc1ccc(C2CC2(N)C(=O)O)cc1.Cl (stereo not given) | -7.69
69 | Cl.NNN1CCc2ccccc21 | -9.55
70 | NC(=O)N/N=C/c1c[nH]c2ccccc12 | -3.05
71 | O=C1NC(=S)N/C1=C\c1c[nH]c2ccccc12 | -1.8
72 | COc1cc(C2c3ccc4ccccc4c3Oc3nc4c(c(N)c32)CCCC4)ccc1O.Cl (stereo not given) | -5.33
73 | Cc1nc2c3c(C)nn(-c4ccccc4)c3ncn2n1 | -2.13
74 | CCCC(C)NNC(=O)Cc1c[nH]c2ccccc12 (stereo not given) | 5.38
75 | Cc1nc2c3cnn(-c4ccccc4)c3nc(C)n2n1 | -6.35
76 | Cc1ccc2nc(Cl)c(/C=N/NCc3ccccc3)cc2c1 | -3.59
77 | Cc1ccc2nc(Cl)c(/C=N/C(C)(C)C)cc2c1 | -0.47
78 | N#Cc1cc(C#N)c(NCc2ccccc2)nc1N | 5.02
79 | c1ccc(Cn2ccc3ccccc32)cc1 | -3.9
80 | C=CCNCc1cc2cc(OCCCC3CCN(Cc4ccccc4)CC3)ccc2[nH]1.O.O=C(O)C(=O)O.O=C(O)C(=O)O | -57.95
